Among the data in PubChem BioAssay (Tox21) are Potency and outcome values, retold here.

SMILES strings stand for the structures. Inconclusive results are not listed. Calls of active or inactive are those of the source. Unless noted, the call rests on the fitted dose curve; in most records, active means well fitted curve in the direction sought with a large enough effect in the repeat runs; inconclusive means weak or mixed curves; inactive means no such curve, though single readings can be large; an effect the other way counts as inactive or inconclusive.

The nature of assay [1]: qHTS assay to identify small molecule antagonists of the glucocorticoid receptor (GR) signaling pathway - cell viability counter screen (AID 720693; further: nearly all actives have a fitted effect of over 55% in size). (In qHTS, concentration-response curves come from the screen itself.)
Assay [2] is described as follows: qHTS assay for identifying genotoxic compounds that show differential cytotoxicity against isogenic chicken DT40 cell lines with known DNA damage response pathways - wild type cell line (AID 743012). Further: nearly all actives have a fitted effect of over 60% in size. Further: potency means the concentration at half of the fitted maximal effect. In short, it runs like this: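 Cytotoxicity in repair-proficient parental chicken DT40 cells serves as the comparator for Rad54/Ku70- and Rev3-deficient lines. Cells were exposed to compounds for 40 h at 37 C/5% CO2, and ATP-based luminescence (CellTiter-Glo) measured viability.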

Assay [3] can be described thus: qHTS assay for identifying genotoxic compounds that show differential cytotoxicity against isogenic chicken DT40 cell lines with known DNA damage response pathways - Rev3 mutant cell line (AID 743014). Further: nearly all actives have a fitted effect of over 55% in size. Further: potency means the concentration at half of the fitted maximal effect.
Assay [4] in a line: qHTS assay for identifying genotoxic compounds that show differential cytotoxicity against isogenic chicken DT40 cell lines with known DNA damage response pathways - Rad54/Ku70 mutant cell line (AID 743015). Further: nearly all actives have a fitted effect of over 60% in size. Further: potency means the concentration at half of the fitted maximal effect.
Assay [5] is described as follows: qHTS assay to identify small molecule antagonists of the androgen receptor (AR) signaling pathway - cell viability counter screen (AID 743033; further: nearly all actives have a fitted effect of over 45% in size).
Assay [6] is described as follows: qHTS assay to identify small molecule antagonists of the androgen receptor (AR) signaling pathway using the MDA cell line - cell viability counter screen (AID 743041; further: nearly all actives have a fitted effect of over 45% in size). In short, it runs like this: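 qHTS viability read-out; MDA-kb2 AR-luc; R1881-stimulated; 16 h exposure at 37C, 0% CO2; CellTiter-Fluor, 30 min; fluorescence intensity.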
Assay [7] addresses Androgen receptor (Homo sapiens) (UniProt P10275). Kind of assay: qHTS assay to identify small molecule agonists of the androgen receptor (AR) signaling pathway using the MDA cell line (AID 743040; further: nearly all actives have a fitted effect of over 20% in size). In short, it runs like this: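 Agonist activity is measured as luciferase luminescence in human MDA-kb2 cells whose MMTV reporter responds to both AR and GR. Compounds in DMSO incubate 16 h at 37C, 0% CO2, and ONE-Glo is read after 30 min.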

Assay [8] shares this target. In words: qHTS assay to identify small molecule antagonists of the androgen receptor (AR) signaling pathway using the MDA cell line (AID 743042; further: nearly all actives have a fitted effect of over 55% in size). The procedure, abridged: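 MDA-kb2 cells (human breast carcinoma, stably carrying an MMTV-luciferase reporter responsive to AR and GR) were plated at 3,000 cells/well and preincubated 5 hr at 37C, then given compound plus R1881 agonist for 16 h. ONE-Glo luminescence was read.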

For assay [9] the target is unchanged. In words: qHTS assay to identify small molecule agonists of the androgen receptor (AR) signaling pathway (AID 743036; active means well fitted activation curve with a large enough effect in the signal ratio in the repeat runs, with a control signal flat, not every such curve was filed as active; the % refers to the signal ratio). In short, it runs like this:
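In this Tox21 qHTS, 2,000 HEK293 AR-bla cells per well were incubated with compounds for 16 h at 37C and 5% CO2. Fluorescence intensity was recorded 2 h after adding LiveBLAzer B/G FRET substrate at room temperature.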

Assay [10] shares this target. Kind of assay: qHTS assay to identify small molecule antagonists of the androgen receptor (AR) signaling pathway (AID 743035; active means well fitted inhibition curve with a large enough effect in the signal ratio in the repeat runs, not every such curve was filed as active; the % refers to the signal ratio). The procedure, abridged:
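Steps: seed AR-UAS-bla GripTite HEK293 cells, incubate 4 h at 37C; pin in test compound, then add agonist R1881; incubate 16 h at 37C; add LiveBLAzer B/G FRET substrate, 2 h at room temperature; read fluorescence.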

Chain of Androgen receptor (Homo sapiens) (P10275 whole entry, looked up): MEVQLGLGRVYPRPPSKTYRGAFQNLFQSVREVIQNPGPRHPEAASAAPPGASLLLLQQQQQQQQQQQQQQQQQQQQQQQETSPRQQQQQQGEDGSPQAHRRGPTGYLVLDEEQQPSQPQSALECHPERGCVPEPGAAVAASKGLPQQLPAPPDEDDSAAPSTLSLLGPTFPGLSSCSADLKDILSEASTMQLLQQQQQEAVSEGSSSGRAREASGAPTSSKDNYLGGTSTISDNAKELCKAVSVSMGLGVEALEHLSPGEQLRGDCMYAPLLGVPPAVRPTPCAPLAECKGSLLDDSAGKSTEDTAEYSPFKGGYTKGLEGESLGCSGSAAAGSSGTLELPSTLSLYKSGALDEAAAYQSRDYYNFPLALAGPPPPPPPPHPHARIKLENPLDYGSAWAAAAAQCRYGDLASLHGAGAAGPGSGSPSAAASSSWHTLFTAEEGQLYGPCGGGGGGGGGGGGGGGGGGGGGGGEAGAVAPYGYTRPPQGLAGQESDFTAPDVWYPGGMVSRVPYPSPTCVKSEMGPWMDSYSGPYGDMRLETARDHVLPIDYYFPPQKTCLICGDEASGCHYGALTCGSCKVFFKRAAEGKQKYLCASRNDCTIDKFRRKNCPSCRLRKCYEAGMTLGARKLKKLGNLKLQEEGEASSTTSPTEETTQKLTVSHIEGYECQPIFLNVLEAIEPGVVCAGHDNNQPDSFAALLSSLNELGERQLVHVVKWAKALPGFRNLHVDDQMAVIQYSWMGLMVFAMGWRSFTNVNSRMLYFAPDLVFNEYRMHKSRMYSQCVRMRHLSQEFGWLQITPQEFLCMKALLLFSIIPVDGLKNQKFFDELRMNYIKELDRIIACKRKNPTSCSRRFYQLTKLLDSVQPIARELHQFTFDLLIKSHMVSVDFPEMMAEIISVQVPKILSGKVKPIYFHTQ

For the compound `COc1cc(NS(=O)(=O)c2ccc(N)cc2)nc(C)n1`, the Potency entry in assay [1], in assay [2], in [3], in assay [4], in [5] and in assay [6] was “inactive” each time.
In the case of `COc1ccc(-n2nc(C(F)F)cc2-c2ccc(S(C)=O)cc2)cc1` (stereo not given), the Potency entry in assay [1], in [5] and in [6] was “inactive” in each case. The Potency in assay [2] is 61.1 µM (active); in assay [3], 30.6 µM (active); in [4] it was 54.5 µM (active).
On to `C=CCOC(=O)COCCC(C)C`, for which the Potency result in assay [1], in assay [2], in assay [3], in assay [4], in [5] and in assay [6] was “inactive” throughout.
Consider `CCO[Si](C)(CCCOCC1CO1)OCC` (stereo not given), for which the Potency entry in assay [1], in assay [5] and in [6] was “inactive” in each case. Further, the Potency in assay [2] is 13.7 µM (active); in assay [3] it was 7.7 µM (active); in [4] it was 27.3 µM (active).
Consider `COC(C)(C)OC`, for which the Potency entry in assay [1], in [2], in [3], in assay [4], in assay [5] and in assay [6] was “inactive” in each case.
Take `CC1=CC[C@@]23C[C@@H]1C(C)(C)[C@@H]2CC[C@H]3C`: the Potency entry in [1], in assay [2], in assay [3], in assay [5] and in assay [6] was “inactive” in each case.
As to `CC1=CC[C@@H]2C[C@H]1C2(C)C`, the Potency result in assay [1], in assay [2], in [5] and in assay [6] was “inactive” throughout.
In the case of `O=C1[C@@H]2[C@H]3CC[C@H](C3)[C@@H]2C(=O)N1CCCCN1CCN(c2ncccn2)CC1`, the Potency result in assay [1], in [2], in [3], in [5] and in assay [6] was “inactive” each time.
For the compound `CCCCCCC(O)CCCCCCCCCCC(=O)OC` (stereo not given), the Potency entry in [1], in [2], in assay [5] and in assay [6] was “inactive” throughout. Also, the Potency in [4] was 68.6 µM (active).
With `O=C(NS(=O)(=O)/C=C/c1ccccc1)c1ccc(F)cc1Cl`, the Potency entry in [1], in assay [2], in assay [4], in assay [5] and in assay [6] was “inactive” each time.
In the case of `CC(C)(C)C1(CCc2ccc(Cl)cc2)CO1` (stereo not given), the Potency result in assay [1], in assay [2], in [5] and in assay [6] was “inactive” in each case.
Regarding `CCCCCCC(O)CCOC(C)=O` (stereo not given), the Potency entry in [1], in [2], in assay [4], in [5] and in assay [6] was “inactive” each time.
On to `CC(=O)NCCO`, for which the Potency result in [1], in assay [2], in [4], in assay [5] and in assay [6] was “inactive” in each case.
With `CC[C@@H](CO)NCCN[C@@H](CC)CO`, the Potency entry in [1], in assay [2], in assay [4], in [5] and in [6] was “inactive” in each case.
For `CC1CCc2nccnc21` (stereo not given), the Potency result in [1], in assay [2], in assay [5] and in [6] was “inactive” in each case. The Potency in assay [4] is 54.5 µM (active).
Regarding `CCN(CC)c1cccc(O)c1`, the Potency result in assay [1], in assay [2], in [4], in assay [5], in assay [7] and in [6] was “inactive” throughout. The Potency entry in assay [8] was “inactive”.
Turning to `O=C(O)c1cc(Cl)cc(Cl)c1O`, the Potency entry in assay [1], in [3], in assay [4], in assay [5], in assay [7] and in assay [6] was “inactive” each time. The Potency result in [8] is “inactive”. The compound was called inactive in assay [9].
As for `CC(=O)C(=O)CC(C)C`, the Potency result in [1], in assay [2], in [4], in assay [5] and in assay [6] was “inactive” throughout.
Turning to `C=C(C)C(=O)OCCC(F)(F)C(F)(F)C(F)(F)C(F)(F)C(F)(F)C(F)(F)F`, the Potency result in assay [1], in [2], in assay [4], in assay [5] and in [6] was “inactive” in each case.
Turning to `CCCCCCCCCCCCCOS(=O)(=O)O`, the Potency result in assay [1], in assay [2], in assay [10], in [7], in [6] and in assay [8] was “inactive” in each case.
As to `CCN(CC)C(=O)/C(C#N)=C/c1cc(O)c(O)c([N+](=O)[O-])c1`, the Potency result in assay [1], in assay [2], in [4], in assay [5], in assay [7] and in [6] was “inactive” in each case. In assay [8], the Potency result is “inactive”.
As for `O=CNNC=O`, the Potency result in assay [1], in assay [2], in assay [4], in assay [5] and in assay [6] was “inactive” each time.
On to `O=C(C(=O)c1ccco1)c1ccco1`, for which the Potency result in [1], in [3], in assay [4], in assay [5], in assay [10] and in assay [7] was “inactive” each time. Further, the Potency entry in assay [6] and in assay [8] was “inactive” in each case. Moreover, the compound was classed as inactive in [9].
Take `CCC(CO)(CO)[N+](=O)[O-]`: the Potency result in assay [1], in [2], in assay [4], in assay [5] and in assay [6] was “inactive” each time.
